Assay results as given in PubChem BioAssay AID1347426 (Functional Genomics Laboratory (NCATS/FGL), 2020).
Hit rate of the full screen: of about 31,000 sequences, about 1,400 (4.5%) were called active. The sample as a whole holds a higher share of actives than the screen did. Values without a mark were called inactive.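 Rule for the calls: active = median seed-adjusted z-score above 1 or below -1; inactive = the rest.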

Test: Novel Modifiers of Survival Motor Neuron (SMN) Protein: Gene Identification via Genome-wide siRNA Screen;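 note: luminescence tracks full-length SMN protein made from the SMN2 reporter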
Settings: HEK293T SMN2-luciferase reporter, siRNA knockdown, 72 h; actives lie on both sides
Method in brief: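 Luciferase signal, proportional to full-length SMN made from an SMN2 cDNA reporter in stable HEK293T cells, was read 72 h after siRNA reverse transfection. Values were expressed as MAD scores after non-targeting-control normalization and log10 conversion; seed analysis flagged off-targets.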

In order of falling median seed-adjusted z-score:
1. GGGUGUCUGCGAUUAUCUUTT against WDFY1  0.979
2. GGACCACAGACAUAGUAGATT against NCOA5  0.947
3. CGACCUUCAAAGUUAACAATT against CLIP1  0.853
4. GGACCAGAGAGACUUCAUUTT against ASTL  0.722
5. CUAUCAUAGUGACAAGCGATT against GJA5  0.707
6. AUCAAGUCUUCUUACAAGATT against VDAC2  0.648
7. UGAUGAACUCGGAAAUGCATT against PPAPDC1A  0.634
8. CAAAGAGAUUUGUACAGAUTT against ZNF140  0.587
9. CAGGUACCGUCAUCACAUUTT against PCDHA7  0.552
10. ACAAUGAAGUUCUCCCUGATT against PCGF1  0.508
11. CAUCAACGAAGGAAAUAUATT against CD27  0.5
12. GGUUCUUCCCGUUGUCUUUTT against TOMM22  0.486
13. GCUCAACAGUCCCUAGUUATT against RSC1A1  0.438
14. GAAUCUUGCCCGUCUAUAATT against RSC1A1  0.438
15. GCUCUGUGCUCUCUAGUGATT against LEFTY1  0.383
16. CAGUGACCCGGAUCCUCUATT against RHCG  0.375
17. UGAAAGGACUUGUCUGAAATT against CHST6  0.372
18. ACAUGGACAAUGCCGCAGATT against HSPBP1  0.368
19. CCAUCUAUGAGGCGGGAAATT against MFI2  0.365
20. CCAACAAGCUGUCUCCCUATT against CENPB  0.292
21. CCAUCGACAUUGAAACCUUTT against PITPNM2  0.275
22. CCCUGUUAUGUCAAGCUUATT against SYNPR  0.257
23. GAAUUGGAAGAAGAUAUCATT against RHOBTB3  0.256
24. CUAAGAUGGUUAUCAAGAATT against SLC1A2  0.249
25. CCCUCACUAUCACGGUUAATT against ATP6V1B2  0.24
26. CCGUGAUCGUGAAGCUAGATT against PKD2  0.219
27. CAGCUGUACCGAUUAAGCATT against MEP1A  0.209
28. GGAAACUCGUGGACUAUGATT against BIN2  0.205
29. AGCGCGUCAUGAUGACCUATT against PER1  0.176
30. GAUUCCGUCUAAUCCUAGATT against C5  0.153
31. AGAAGGUGACUCAAAGAAUTT against WFDC1  0.152
32. CGCUCACACUGGGUUCCAATT against SLC34A1  0.139
33. GUGUAUUACCUGAGAAUCATT against CYP24A1  0.136
34. AGAGGAUCCUGAACUCCAATT against MYO19  0.0987
35. GCAUUUAGGUACCAGCUCATT against SLC39A2  0.0602
36. GGUAUGAGGUUGACUCAUUTT against IFNAR1  0.0327
37. CUGUCCGUAUGAUUACAAATT against ZFAND5  0.0289
38. GGUCCGGAAUGUGAACUUUTT against SERPINE2  0.0144
39. CCAGGGAUAUGAUUGACAATT against SERPINE2  0.0144
40. GACUCUGAAUGCUUGCUGUTT against MMS19  0.0142
41. GGAAAUCCUUCAUAUACAATT against ZNF549  0.0114
42. GCAGUACACGAGAAAGUCATT against 1-Sep  0.0103
43. CACCAUCUCCGGGAACAGATT against FUT1  0.000845
44. GAGAUAACAUCAGUAGAAATT against FGF10  0
45. CCUCAUGUCGGGCAUCUUATT against EGR4  0
46. GGACUACGGAGUUCGAGAATT against MGC29506  0
47. CCUCAUCAACUCUGACAUATT against LMO2  0
48. GGAUCUAUCUCAUCAAACATT against NDUFC1  0
49. CCUCAUUUGUCUACACCAUTT against RAD51L1  0
50. AGCCUUUAGUGUCCGUUCATT against ZNF347  0
51. GGUAUGGAUUGAUGCCGCATT against SLC6A2  0
52. CAGUGUCCAUGUACCUCUUTT against SLC37A4  -0.00202
53. GAAUGAGGCAUAUCAAGCATT against TUBD1  -0.00491
54. GGAGGUCUCAAGUUCAACATT against LENG8  -0.00539
55. GUACAAGAGAUAAUGCAAATT against TFPI  -0.0076
56. GAUGAUCUGUGAGACCAAATT against BOC  -0.0192
57. GCAUCGCCCUGAUGAGUAATT against ADCY7  -0.0202
58. CCUCUUACACUUUUCCGAATT against PECI  -0.0254
59. CAGACUUAUUACUAGAUGATT against PRDX5  -0.0386
60. CCCUCAGACUGUACGCAGATT against PGM5  -0.0543
61. CGCCUUGAAUGGGAGCAAATT against C2  -0.0549
62. AAGUACAUAUAACCACUUATT against RAB14  -0.0567
63. GUUCCUUAUUGUUAAGGUATT against PCDHB10  -0.09
64. GGAGCUACUUUGACUCACUTT against KCNK13  -0.0924
65. CACCGUCUGAGAUAAUAGATT against LST-3TM12  -0.109
66. CCACACUGGUGAUAGACCATT against ZNF384  -0.132
67. CUUAAUUCUUGGUCUAUGATT against SP6  -0.176
68. GGAGACCUGCGAUUACUUUTT against BARX2  -0.206
69. GCAUGGGUUUUAUUAUAUATT against CCL11  -0.221
70. GCGACUGUCUCGACAGAUATT against HTT  -0.234
71. CAGUUCAAGUGACCAUUGATT against CD300LF  -0.264
72. GGAUUUGAGGGAAAACGCATT against FMO2  -0.265
73. GGACCGUGUUCUUUACGUATT against NDUFAB1  -0.282
74. GGUUGGUGAUGUCAAGUAUTT against CDKL2  -0.293
75. GGAUAGCUAAAGAAAUUCATT against IMPA1  -0.295
76. GCAAAGGCACUGAAUCGAATT against MAP4K5  -0.309
77. GGGACUAGCUCUUCGCAUATT against PTGER3  -0.321
78. GACUGAAUGAUAUGAAAGATT against RHOQ  -0.328
79. GAGAAACCUUUAUUCGAUATT against GLULD1  -0.332
80. CUCUCUCUCUACGAACAUUTT against TCF7  -0.338
81. GAUUCUUUUGAAAAAGUGATT against ZNF675  -0.343
82. GGAUUAUUCAUUAUUACAUTT against NDUFB6  -0.357
83. GAUCCACCUGAGACAGAAATT against EGR2  -0.37
84. GUGCAUGUAUGAAGCCGAATT against NDUFB10  -0.39
85. GCAAUGCGUUCUUUCUAAATT against SIGLEC11  -0.395
86. CCCAGUUCCUAGACUGUAUTT against MTMR8  -0.416
87. CAUCAUUACUGUUGAGGGATT against CSRP2BP  -0.526
88. CCCAUAAUAUCAUUGAGAATT against SREBF2  -0.606
89. CGACCCAGACAAUAGACUATT against CCNT1  -0.72
90. GACUCGUGGUUUGAAGUGATT against ZNRF1  -0.808
91. AGCCCGUGAUGUACACGUATT against COL8A1  -0.848

With GAAGCAGGGUUAAAGCGGATT against PRDM2 the median seed-adjusted z-score was 1.12 (active).
With CCAUCAAGCUCUACAAGGATT against TOP3B the median seed-adjusted z-score was -1.11 (active).
In the case of CGAAGGAUAUCUAUCAUCATT against NXF1, the median seed-adjusted z-score is reported as -4.46 (active).
In the case of AGAUGGAGUUUGAUCCUAATT against POLR2G, the median seed-adjusted z-score is reported as -4.19 (active).
In the case of GAACUGCAAAGACCUGUUUTT against SSU72, the median seed-adjusted z-score is reported as -1.64 (active).
With UGAGCACAAUCAAGUCUAATT against BRD4 the median seed-adjusted z-score was 1.13 (active).
In the case of GAAUGGAAGAUUUCACCUUTT against SNAPC3, the median seed-adjusted z-score is reported as -1.72 (active).
For AGCUCUUUGCUACAGAUGATT against ACAD8, the median seed-adjusted z-score was 1.06 (active).
For AGUUCAUGCAAGAUCCAAUTT against BAT1, the median seed-adjusted z-score was -1.49 (active).
For GCCCGUCUAUGACAAGAAATT against RELB, the median seed-adjusted z-score was 1.16 (active).
For GUACCCUGGAGGAAAGCGATT against GNRH2, the median seed-adjusted z-score was 1.13 (active).
In the case of GGAGCUCAUUUGACAUGUATT against KIR2DL5B, the median seed-adjusted z-score is reported as 1.72 (active).
With AGUGGUCCCUUCACAGGAATT against GNRH2 the median seed-adjusted z-score was 1.13 (active).
In the case of CACGAGCUAAAGUAAAAUATT against EGLN1, the median seed-adjusted z-score is reported as 2.05 (active).
With GGACGAGCCUCAUGAAUGATT against SEC11B the median seed-adjusted z-score was 1.04 (active).
With CUACAUCAAGAAGACAUAUTT against ABHD2 the median seed-adjusted z-score was -1.21 (active).
For GCACCAUUCUAACAAUGGATT against NANS, the median seed-adjusted z-score was -1.54 (active).
